Screening results as filed in PubChem.
UGM FP inh = blocks M. tuberculosis UGM enzyme; purified UGM, fluorescence polarization probe displacement; inhibition, % at 10 µM; 0.06% of 320,000 active; AID 504406; in the data active = inhibition above about 10%, passing the limit was not always enough
Vc quorum ag = induces V. cholerae light production without autoinducers. V. cholerae BH1578 lux reporter, luminescence, 6 h. activation, % at 18.7 µM. 0.16% of 350,000 active; in the data active = activation mostly above about 9.7%, no sharp cut-off
Mtb FBA inh = Mtb fructose-bisphosphate aldolase inhibition. P9WQA3. purified M. tuberculosis FBA, fluorescence read-out. inhibition, % at 1 µM. 2.3% of 360,000 active; in the data active = inhibition above about 27%;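 also: 0% = vehicle and 100% = reference inhibitor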
GDH-TPI counter = GDH-TPI coupled enzyme inhibition counter-screen | GDH-TPI coupled enzyme counterscreen, NADH absorbance | inhibition, % at 4.8 µM | 1.2% of 360,000 active | AID 588335; in the data active = inhibition above about 30%;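 also: 0% = DMSO wells and 100% = wells lacking the enzyme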
Rv3671c protease = Rv3671c (M. tuberculosis) protease inhibition; P9WHR9; inhibition, % at 5.96 µM; 0.048% of 320,000 active; AID 2606; in the data active = inhibition above about 38%;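 also: extracellular domain of Rv3671c used as enzyme; 0% = enzyme with DMSO and 100% = no enzyme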
Target sequence (P9WHR9 whole entry, looked up, the tested form may be a part): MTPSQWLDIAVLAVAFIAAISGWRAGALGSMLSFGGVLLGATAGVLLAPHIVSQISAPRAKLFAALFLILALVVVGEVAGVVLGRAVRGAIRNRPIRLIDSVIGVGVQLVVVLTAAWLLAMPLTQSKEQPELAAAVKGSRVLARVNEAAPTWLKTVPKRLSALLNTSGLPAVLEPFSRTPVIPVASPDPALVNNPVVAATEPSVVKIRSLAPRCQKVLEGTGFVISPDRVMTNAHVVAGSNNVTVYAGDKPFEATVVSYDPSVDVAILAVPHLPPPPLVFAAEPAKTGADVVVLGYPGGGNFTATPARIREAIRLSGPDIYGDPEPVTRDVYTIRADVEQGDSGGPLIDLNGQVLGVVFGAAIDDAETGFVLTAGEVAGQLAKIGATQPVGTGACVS
RecA splice inh = inhibitors of M. tuberculosis RecA intein splicing. P9WHJ3. cell-free RecA intein splicing, fluorescence. inhibition, % (concentration not given with the values). AID 2221. 0.75% of 290,000 active; in the data active = inhibition above about 30%;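 also: 0% = vehicle wells and 100% = reference inhibitor control wells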
The depositor's hits bear a star; i = inactive; . = no result shown; + = active, no number; ! = not confirmed by another sample. Rows were chosen to be rich in hits. Some 4.1% of all compounds tested hit in one or more screens of this group.

SMILES	UGM FP inh	Vc quorum ag	Mtb FBA inh	GDH-TPI counter	Rv3671c protease	RecA splice inh
NS(=O)(=O)c1cnccc1Nc1cccc(F)c1	0	0	2	14	-1	-1
CCOc1ccc(C(=O)NCCCN2CCOCC2)cc1OCC	-1	0	+	2	-3	0
CCN(Cc1ccccc1)S(=O)(=O)c1ccc(C(=O)Nc2nnc(-c3ccccc3OC)o2)cc1	-1	0	-5	13	-42	-2
COc1cc(C(O)c2nc(-c3cncnc3)cs2)ccc1F (configuration not stated)	.	0	0	6	.	.
C=CCN(C(=O)CCC(=O)Nc1cc(C)on1)C(C(=O)NC1CCCC1)c1ccc(Cl)cc1 (configuration not stated)	-1	-2	0	-4	3	1
N#C/C(=C\c1ccc(-c2ccccc2[N+](=O)[O-])o1)C(N)=O	2	0	-4	41*	11	2
Cc1cc(NC(=O)COC(=O)c2ccccc2NCCO)no1	0	i	127*	21	4	.
O=C(Nc1ccc(C(=O)O)cc1)/C(=C\C=C\c1ccccc1)NC(=O)c1ccccc1Cl	-1	i	-4	56*	-12	1
O=[N+]([O-])c1ccc(SCCc2ccncc2)cc1	3	-1	-3	42*!	-3	-5
CCOC(=O)c1sc2ncnc(N3CCN(C)CC3)c2c1C	-1	0	8	33*	8	-1
CCCc1cc(NCCCCO)n2c(nc3ccccc32)c1C#N	-1	0	178*	6	-6	-134
CC(C)NC(=O)c1cc(C2CCCCN2C(=O)c2ccccc2)on1 (configuration not stated)	.	1	1	11	.	.
Cc1ccc2c(COC(=O)CNS(=O)(=O)c3ccccc3)cc(=O)oc2c1	1	i	1	8	-1	.
CC1(C)CC(CCNC(=O)CCl)(c2ccccc2)CCO1 (configuration not stated)	-2	-3	-2	8	8	32*
CCn1c(SCC(=O)Nc2ccc(C)cc2)nc2nc3c(cc2c1=O)COC(C)(C)C3	0	0	1	31*	4	1
CCS(=O)(=O)c1nc(S(=O)(=O)c2ccc(C)cc2)c(N2CCCC2)s1	3	0	0	34*	7	-9
CCN(CC(=O)Nc1c(F)cccc1F)C(=O)c1ccc(Cl)c(S(=O)(=O)N2CCCC2)c1	-1	-1	4	-1	-1	-8
CCOC(=O)c1cccc(NC(=O)CCc2nnc3ccc(N4CCCCC4)nn23)c1	0	-1	+	11	-6	-4
O=C(Nc1ccccc1)O/N=C/c1ccc(F)cc1	5	-1	-1	0	2	0
Cc1ccsc1C(=O)OCC(=O)NC1CCCCC1	.	-4	3	7	.	.
Cc1ccc(S(=O)(=O)NNC(=S)NC(=O)c2ccc([N+](=O)[O-])cc2)cc1	2	0	2	8	-1	23
Cc1ccc(-c2cc(-c3ccccc3)c3c(N)c(S(C)(=O)=O)sc3n2)cc1	3	0	15	14	-14	.
COc1ccc(NC(=O)c2ccc(-c3ccc(C(C)=O)cc3)o2)cn1	3	i	19	32*	-8	.
COc1ccc(/C=C/C(=O)Nc2ccc(C(N)=O)cc2)cc1OC	4	i	6	53*	-5	1
COc1cc(/C=N/NC(=O)CC#N)cc(Br)c1O	-2	i	+	15	-10	-2
SMILES	UGM FP inh	Vc quorum ag	Mtb FBA inh	GDH-TPI counter	Rv3671c protease	RecA splice inh
Cc1cccn2c(=O)c3cc(C(=O)NCCN4CCOCC4)c(=N)n(CCN4CCOCC4)c3nc12	3	0	151*	11	-3	-32
COc1ccccc1/C=C\C=N\NC(=O)CCn1nnc2ccccc21	-1	2	4	38*	-3	1
CCOc1ccc(-c2nc(C#N)c(N3CCN(Cc4ccccc4)CC3)o2)cc1	3	.	11	3	10	4
CCOc1ccc(Nc2oc(-c3ccc(Cl)cc3)nc2C#N)cc1	2	i	2	9	0	-2
C[C@H]1CN([C@@H](C)CO)C(=O)CCCn2nncc2CO[C@H]1CN(C)S(=O)(=O)c1ccc(Oc2ccccc2)cc1	.	0	-3	0	.	.
COc1ccccc1C1C(C(=O)c2cc3ccccc3o2)=C(O)C(=O)N1c1cc(C)on1 (configuration not stated)	1	0	7	31*	-15	4
CCOC(=O)N/N=C\C=C\c1ccc2c(c1)OCO2	1	0	3	37*	-5	-3
Cn1c(=O)c2cc(NC(=O)OCCF)ccc2n1Cc1cccc(C(F)(F)F)c1	.	0	183*	5	.	.
CC(=O)/C(=N\Nc1ccc(C)cc1)N1CCOCC1	0	1	-1	31*	6	-1
O=C(CC1S/C(=N/N=C/c2cccs2)NC1=O)Nc1ccc(Cl)cc1 (configuration not stated)	.	0	-3	31*	-45	3
COc1ccccc1/C=C/c1ccc2cccc(O)c2n1	1	-1	2	10	-6	2
CC(=O)c1c(C)[nH]c(C(=O)OCC(=O)NCc2ccc3c(c2)OCO3)c1C	3	i	3	9	-3	.
Cc1ccc(S(=O)(=O)c2c(N)n(NC(=O)C3CC3)c3nc4ccccc4nc23)cc1	1	i	181*	23	2	-45
CCOc1ccc(OCc2ccc(C(=O)O)o2)cc1	-2	-1	3	-10	2	1
CCCCNC(=O)c1cc2c(-c3ccc(Cl)cc3)nn(C)c2s1	1	0	16	2	-12	.
CC(C)C(NC(=O)COc1ccccc1)C(=O)O (configuration not stated)	5	0	0	-10	0	-1
CCOC(=O)N1CCN(C(=O)c2cccn3c(=O)c4c5c(sc4nc23)CCCC5)CC1	0	0	5	12	-2	-62
O=C(c1ccco1)N1CCN(Cc2cc(=O)oc3cc(O)ccc23)CC1	-2	0	+	26	4	.
CC(Sc1nnc(-c2ccco2)n1C)C(=O)Nc1nccs1 (configuration not stated)	.	2	0	-7	7	2
CCCCCn1c(-c2ccco2)nc2nc3ccccc3nc21	-1	.	+	6	-10	-47
O=c1[nH]c2cc3c(cc2cc1C(c1nnnn1Cc1ccccc1)N1CCCCCC1)OCCO3 (configuration not stated)	2	i	18	4	3	-3
COc1ccc(NC(=O)Cn2nnc(-c3ccccc3)c2COc2ccc3ccccc3c2)cn1	.	i	-3	-8	.	.
O=S(=O)(CCc1ccncc1)c1ccc(Cl)cc1	3	i	4	7	6	-2
O=C(CNC(=O)c1cccc(OC(F)F)c1)OCc1cc(=O)n2cc(Br)ccc2n1	.	0	1	31*	-8	-2
